# According to the supplement of paper PMC7726561:
# Whole data set: some 1,100 sequences, median “thermal melting temperature (Tm) of peptide-HLA complex” near 58, cut for the lowest 2% near 42. The full list was thinned out, with the lowest values kept by preference.
# Target: HLA-A*02:01
# Test: thermal melting temperature (Tm) of peptide-HLA complex; higher = more thermostable pHLA complex
# Conditions: C1R-A*02:01
# 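Further: lysates heated 10 min at 37–73 °C, complexes pulled down with pan-HLA I antibody, peptide signal by DIA-MS relative to 37 °C, Tm where half the complex is unfolded.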
row,Sequence,thermal melting temperature [°C]
1,YLSGIAHFL,62
2,FILPHISTA,55.7
3,LLDPNVKSIFV,62.2
4,YLHDQNPDAAL,59
5,ALAPGVRAV,60.2
6,SLLPEGPPAI,57.8
7,ALLDQLHTL,62.5
8,ALLDGRLQV,60.7
9,NLFNRYPAL,58.4
10,FVADGIFKA,41.1
11,YLDEDTIYHL,45.2
12,KLDFANNVQL,50.3
13,FLDPNNIPKA,61.3
14,LLSDVRFVL,54.8
15,ILDQKINEV,60
16,SLLGGVLRV,55.7
